Test results from PubChem BioAssay (NCATS).
Records with an inconclusive call do not appear. Active and inactive are the calls of the source. Calls follow the shape of the dose curve; as a rule, active = well fitted cell-killing curve with a large enough effect; inconclusive = small, poorly fitted or top-dose-only effect, or effect the other way; inactive = flat fitted curve, though single readings scatter.

Experiments:
Assay in all cases: Primary qHTS to identify gynecologic anti-cancer compounds using libraries of approved drugs and bioactive compounds (AID 1345084); also: nearly all actives have a fitted effect of over 55% in size
Conditions in all cases: Gynecologic cancer cell panel viability, ATPlite luminescence, 48 h; series mostly up to 57.5 µM
C33A = tested on: C33A
In short: (§1)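 ATP-based viability (ATPlite), 1,000 cells/well, 16 h pre-incubation, 48 h compound at 37 C, 5% CO2, 15 min RT before read.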

CAOV3 = tested on: CAOV3
In short: as §1

CASKI = tested on: CASKI
In short: as §1
% is scaled to controls: 0 for no effect and ±100 for the full control effect.

CC1=C(C)C(=O)OC(C(C)(O)C2CCC3C4CC=C5CC(OC6OC(COC7OC(CO)C(O)C(O)C7O)C(O)C(O)C6O)CC(O)C5(C)C4CCC32C)C1 (stereo unspecified)
inactive: Potency (C33A) | Potency (CAOV3) | Potency (CASKI)

C[C@@H]1C(=O)O[C@H]2CC34[C@H]5C[C@@H](C(C)(C)C)C36[C@@H](OC(=O)[C@@H]6O)OC4(C(=O)O5)[C@]21O (stereo partly specified)
inactive: Potency (C33A) | Potency (CAOV3) | Potency (CASKI)

C=CC1(C)C=C2C(O)CC3C(C)(C(=O)O)CCCC3(C)C2CC1 (stereo unspecified)
inactive: Potency (C33A) | Potency (CAOV3) | Potency (CASKI)

CC(=O)OC[C@]12[C@H](OC(C)=O)C(=O)[C@@H]3[C@@H](OC(C)=O)[C@@]14O[C@@]3(C)COC(=O)c1cccnc1[C@@H](C)[C@H](C)C(=O)O[C@@H]([C@H](OC(C)=O)[C@@H]2OC(C)=O)[C@]4(C)O
inactive: Potency (C33A) | Potency (CAOV3) | Potency (CASKI)

O=C(O[C@@H]1O[C@H](CO)[C@@H](O)[C@H](O)[C@H]1O)c1c(O)cc(O)cc1/C=C/c1ccccc1
inactive: Potency (C33A) | Potency (CAOV3) | Potency (CASKI)

Nc1ccn([C@@H]2C(F)=C(CO)[C@@H](O)[C@H]2O)c(=O)n1
inactive: Potency (C33A) | Potency (CAOV3) | Potency (CASKI)

C[C@@H]1O[C@@H](O[C@H]2[C@H](O)[C@@H](O)[C@H](OC[C@H]3O[C@@H](OC(=O)[C@]45CCC(C)(C)C[C@H]4C4=CCC6[C@@]7(C)C[C@H](O)[C@H](O[C@@H]8O[C@H](CO)[C@@H](O)[C@H](O)[C@H]8O)[C@@](C)(C(=O)O)C7CC[C@@]6(C)[C@]4(C)CC5)[C@H](O[C@@H]4O[C@H](CO)[C@@H](O)[C@H](O)[C@H]4O)[C@@H](O)[C@@H]3O)O[C@@H]2CO)[C@H](O)[C@H](O)[C@H]1O (stereo partly specified)
inactive: activity change, negative = cytotoxicity (C33A) 4.28% [at 6.55 µM] | activity change, negative = cytotoxicity (CAOV3) 11.2% [at 6.55 µM] | activity change, negative = cytotoxicity (CASKI) 9.67% [at 6.55 µM]
